# Shown are actives, neighbours in structure and some others; about 5.7% of the full set was active somewhere.
# GLP1R inv ag: inverse agonists of human GLP-1 receptor. AID 624417. P43220. HEK293 GLP-1R CRE-luciferase, luminescence, 24 h; GLP-1R form is constitutively active. hit rate 1.6% among 410,000. Potency, µM (titrated, usually from 38.3 µM), for inactives: at the top dose activity change, negative = inhibition, hits mostly inhibitors; further: potency means the concentration at half of the fitted maximal effect; on the % scale 0 is the no-effect control and ±100 the full control effect; nearly all actives have a fitted effect of over 55% in size
#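 Assay principle: reduced luminescence from a cAMP-responsive reporter in HEK293 cells co-expressing a constitutively active GLP-1R. Conditions: 24 hr compound incubation, 37 deg C, 5% CO2.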
# GLP1R cytotox: cytotoxicity in counter-screen for GLP-1R inverse agonists; HEK293 cAMP-luciferase reporter cells, luminescence, 24 h; Potency, µM (top dose mostly 38.3 µM), without a hit: at the top dose activity change, negative = inhibition, usual class: inhibitors; hit rate 0.13% among 410,000;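 further: loss of luciferase light is scored as toxicity; potency means the concentration at half of the fitted maximal effect; on the % scale 0 is the no-effect control and ±100 the full control effect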
#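 Luminescence readout: signal drop marks cytotoxicity. Plated cells grew 12 h at 37 °C, 5% CO2, received 23 nL compound for 24 h, then got luciferase reagent, read after 12 min at RT.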
# DRD3 antagonist: blocks the human D3 dopamine receptor | D3R cells, DiscoveRx beta-arrestin luminescence, antagonist mode; active compounds read low | max response, negative = inhibition, % | hit rate 2.5% among 360,000; in the data active means max response below about -50%; inconclusive means no clear call, values can overlap the other calls; further: on the % scale 0 is the no-effect control and ±100 the full control effect
#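 Cells expressing the human receptor were seeded at 1500 cells/well, incubated overnight at 37 degrees C in 5% CO2, then exposed to library compounds with dopamine controls for 90 minutes at 37 degrees C before luminescent detection.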
# ClpP mod: qHTS Assay for Activators of ClpP; hit rate 1.9% among 340,000; Potency, µM (series often up to 57.5 µM), inactives show at the highest dose activity change, negative = active; purified B. subtilis ClpP, FRET peptide cleavage, 20 min; ATP-dependent Clp protease proteolytic subunit (Bacillus subtilis (strain 168)), P80244; active means well fitted falling curve with a large enough effect; inconclusive means small, poorly fitted or top-dose-only effect; inactive means no such curve, though single readings can be large or run the other way; further: potency means the concentration at half of the fitted maximal effect; the source files actives as falling curves though it sought activators and does not explain the sign; nearly all actives have a fitted effect of over 65% in size
#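 ClpP 10 microg/mL final, pH 8 Tris/KCl buffer with BSA, glycerol, Tween-20; compound pinned in; FRET-FV substrate; RT 20 min; Ex320/Em430; ΔFRET vs ADEP 5.8 microM, DMSO, no enzyme.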
# GLP1R ag: agonists of human GLP-1 receptor; P43220; HEK293 GLP-1R CRE-luciferase, luminescence, 4-6 h; cells express a hypersensitive GLP-1R form; Potency, µM (top dose mostly 45.6 µM), inactives show at the highest dose activation, hits mostly activators; hit rate 0.007% among 380,000; further: potency means the concentration at half of the fitted maximal effect; % of control where 0% means no effect
# D3 ag: agonists of human D3 dopamine receptor; D3R DiscoveRx beta-arrestin cells, luminescence, 90 min; max activation, %; hit rate 0.58% among 410,000; AID 652048; in the data active means max activation above about 30%; further: 0% is about no effect
#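 Agonist-mode cell screen: cells plated at 1500/well and incubated overnight at 37 °C, then exposed to library compounds for 90 min at 37 °C. Detection reagent was added for 30–60 min at room temperature, and luminescence was read.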
# The depositor's hits bear a star; ? = inconclusive; nt = not tested or not shown; [ ] = remark or other dose. Unless noted, the call rests on the fitted dose curve; in most records, active means well fitted curve in the direction sought with a large enough effect; inconclusive means small, poorly fitted or top-dose-only effect, or another doubt; inactive means no such curve, though single readings can be large; an effect the other way counts as inactive or inconclusive.
SMILES,GLP1R inv ag,GLP1R cytotox,DRD3 antagonist,ClpP mod,GLP1R ag,D3 ag
COc1cc(OC)c(/C=C/c2cc3c4ccccc4ccc3[n+](C)c2)c(OC)c1,nt,nt,nt,4%,nt,nt
O=c1[nH]c2cc3c(cc2cc1C(c1nnnn1Cc1ccccc1)N1CCN2CCCC2C1)OCCO3 (stereo not drawn),44%,2%,-22,25µM*,3%,14
CCCc1nc(-c2cc3ccc(C)cc3[nH]c2=O)no1,9%,-9%,-24,28µM*,16%,-4
Cc1ccc(CNC(=O)C2CC(=O)N(CCC(C)C)C2)cc1 (stereo not drawn),15%,-7%,-2,1%,1%,-1
CC(C)COc1cccc(C(=O)Nc2ccc(S(=O)(=O)N3CCOCC3)cc2)c1,?,-28%,-7,-4%,10%,6
O=C(CSCc1ccc(Cl)cc1)NCc1ccc2c(c1)OCO2,8.9µM*,-3%,4,0%,-7%,-7
Cc1ccc2nnc(Cl)n2n1,21%,1%,?,?,-3%,0
Cc1ccc(Cl)c(NC(=O)COC(=O)c2ccccc2C(=O)c2ccc(Cl)c([N+](=O)[O-])c2)c1Cl,?,?,-71*,1%,-17%,-23
CCn1cc(C2C(C(=O)Nc3cc(C)ccn3)=C(C)NC3=C2C(=O)CC(C)(C)C3)c(C)n1 (stereo not drawn),0%,55%,4,10µM*,0%,3
CCN(CC)c1nn2c(=O)c(C(=O)NCc3ccc(F)cc3)cnc2s1,4%,-7%,nt,?,nt,-11
Cc1ccc(OCC(O)CN2CCc3ccccc3C2)c(C)c1 (stereo not drawn),?,2%,-104*,1%,1%,-19
CC(C)C[C@@H](CNCC(=O)[C@H](CC(=O)O)NC(=O)c1[nH]cnc1C(=O)N[C@H](CN)CC(C)C)NC(=O)c1nc[nH]c1C(=O)N[C@@H](Cc1ccccc1)C(=O)O,-8%,-1%,-72*,1%,-4%,-45
COc1ccc2c(c1)[C@H]1[C@H](CO2)[C@H](c2ccccc2)[C@]2(C)C(=O)Nc3ccc(Br)cc3C(=O)N12,5.6µM*,24%,-12,-11%,-5%,-28
Cc1cccc(OC2CCN(Cc3nc(CC4CC4)no3)CC2)c1,13µM*,17%,-4,-2%,8%,8
CCOc1ccccc1C(=O)Nc1c(NC)c2ccccc2oc1=O,-5%,-7%,nt,-1%,nt,9
O=[N+]([O-])c1cc(Br)cc(/C=N/n2cnnc2)c1O,11%,-25%,?,nt,1%,-11
CCOc1ccc(Nc2nc(N)c3ccccc3n2)cc1,2.2µM*,-32%,-22,nt,-5%,-10
Cc1ccc(C(=O)N2CC(=O)Nc3ccc(Br)cc3C2c2ccc(F)cc2)cc1C (stereo not drawn),?,-10%,nt,-1%,nt,7
CSc1ccc(CN(C)C(=O)C(c2ccccc2)c2ccccc2)cc1,10µM*,-28%,2,1%,21%,0
O=C1C(CO)C(CO)C(CO)C1CO (stereo not drawn),29%,1%,-6,nt,0%,39*
COc1ccc(C(CNC(=O)c2cc3c(s2)CCC(C)C3)N2CCOCC2)cc1 (stereo not drawn),?,5%,-103*,-7%,0%,-28
Cc1ccsc1CN(C)CC(=O)Nc1cccc(S(=O)(=O)N(C)c2ccccc2)c1,8.9µM*,1%,10,-2%,-24%,7
Cc1ccc(OCc2cc(C(=O)N(C)C3CCCc4ccccc43)no2)cc1C (stereo not drawn),11µM*,5%,-6,-6%,7%,2
O=C(NN=C1CCCC1)c1[nH]c2ccc(Cl)cc2c1-c1ccccc1,3.2µM*,?,6,nt,21%,4
CCC(C(=O)NC1CCCCC1)n1nc(C)c2sc3ccccc3c2c1=O (stereo not drawn),1%,-2%,nt,-4%,nt,1
SMILES,GLP1R inv ag,GLP1R cytotox,DRD3 antagonist,ClpP mod,GLP1R ag,D3 ag
CCN(CC)c1cc2c(c3c1ccn3C)C1CCC2C1 (stereo not drawn),-9%,-5%,-61*,-15%,-9%,-19
O=C(Nc1nc2ccc(Cl)cc2s1)C1CC1,?,-5%,-12,-2%,2%,3
COc1cccc(Nc2nc3ccc(C)cc3nc2-n2nc(C)cc2C)c1,3%,-11%,nt,?,nt,6
Cc1cccc(CN2C(=O)N/C(=C/c3cc(C)n(-c4cc(C)ccn4)c3C)C2=O)c1,10µM*,-6%,19,-9%,-8%,-2
Cc1ccc([N+](=O)[O-])c(OCCN2CCCCCC2)c1,?,-7%,-90*,0%,-3%,-14
O=C1c2ccccc2C(=O)C1c1ccncc1,?,-9%,-11,-1%,-30%,-5
O=C(N/N=C/c1cc(Cl)cc([N+](=O)[O-])c1O)c1cccc(S(=O)(=O)N2CCOCC2)c1,?,?,-93*,1%,-6%,-37
COC(=O)[C@@]12C[C@@H](CC(=O)NCCc3ccccc3OC)C(=O)N(CCc3ccc(OC)c(OC)c3)C1=CCC(C)(C)C2,?,3%,-20,-4%,nt,-9
COc1ccc(CNC(=O)c2cnc3sc(N4CCC(C)CC4)nn3c2=O)c(OC)c1,3%,2%,nt,-7%,nt,-14
CCOc1cc(/C=N/N=C(N)N)ccc1OCc1ccc(Cl)cc1,11µM*,?,0,-22%,-32%,-10
Cc1cc(NS(=O)(=O)c2ccc(NC(=O)C(CC(C)C)N3C(=O)c4ccccc4C3=O)cc2)nc(C)n1 (stereo not drawn),0%,-2%,-9,-3%,1%,-7
COc1cc(N=c2ssnc2Cl)cc(OC)c1,?,0%,-71*,0%,-12%,-8
CCc1ccc(-n2nc(C)c3c(C)cc(=O)n(Cc4nc(-c5ccccc5)oc4C)c32)cc1,6%,2%,nt,-7%,nt,2
COc1cccc(-c2cc(C(F)(F)F)nc(NCc3ccc(F)cc3)n2)c1,?,7%,nt,28µM*,-5%,1
COCCCn1c2nc3ccccc3nc2c2c(=O)n(CC3CCCO3)cnc21 (stereo not drawn),32%,2%,28,13µM*,3%,2
CCn1nnc2cc(C(=O)Nc3ccc(C)c(Cl)c3)ccc21,8%,-3%,nt,-4%,nt,-15
CCCCSc1nnc2nc(C)cc(C)n12,44%,4%,-58*,?,20%,4
CCCN(CCC)c1ccc(/C=C/c2ccnc3ccccc23)cc1,nt,nt,nt,-1%,nt,nt
CCc1ccc(OCC(=O)Nc2ccc(Cl)c(-c3nc4cc(C)cc(C)c4o3)c2)cc1,-9%,2%,nt,?,nt,7
